Source: PubChem
Compounds with a hit are over-represented: about 3.4% of the library has one in this group of screens.
FBW7 activator: human FBW7 E3 ligase activation, primary screen. AlphaScreen FBW7–phospho-cyclin E peptide binding, activator screen. normalized activity (activation), % at 26.1 µM. 0.13% of 650,000 active. AID 1259310; in the data active means normalized activity above about 1.9%;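 further: purified mutant Fbw7 with reduced substrate affinity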
MITF inh: blocks human microphthalmia-associated transcription factor | inhibition, % at 2.6 µM | 0.91% of 650,000 active | AID 1259374 | O75030 | AlphaScreen MITF homodimerization, bead proximity signal; in the data active means inhibition above about 50%;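 further: 0% = vehicle wells with protein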
TEAD-YAP inh: TEAD-YAP interaction inhibition; HEK-TIYL cells, TEAD-Gal4/YAP UAS-luciferase luminescence; inhibition, % at 9.12 µM; 1.4% of 640,000 active; AID 1259422; in the data active means inhibition above about 32%;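 further: 0% = median of test compound wells and 100% = reference inhibitor wells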
GPR151 ag: activates the human receptor GPR151 | PathHunter beta-arrestin GPR151 cells, luminescence | 1% of 650,000 active | Q8TDV0 | activation, % at 11.2 µM; in the data active means activation above about 4.9%;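 further: 0% = median of compound wells and 100% = cells with positive control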
Target sequence (Q8TDV0 whole entry, looked up): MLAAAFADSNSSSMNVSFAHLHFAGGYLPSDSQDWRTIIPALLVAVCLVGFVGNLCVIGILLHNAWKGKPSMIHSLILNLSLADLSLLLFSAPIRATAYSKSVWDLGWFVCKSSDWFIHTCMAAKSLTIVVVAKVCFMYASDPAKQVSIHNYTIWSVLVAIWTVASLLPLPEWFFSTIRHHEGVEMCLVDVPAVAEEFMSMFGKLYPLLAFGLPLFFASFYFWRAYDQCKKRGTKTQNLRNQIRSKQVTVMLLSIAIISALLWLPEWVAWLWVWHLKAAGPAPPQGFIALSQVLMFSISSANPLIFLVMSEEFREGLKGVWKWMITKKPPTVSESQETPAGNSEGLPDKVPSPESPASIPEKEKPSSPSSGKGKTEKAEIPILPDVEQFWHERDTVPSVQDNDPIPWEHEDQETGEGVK
MITF confirm: human MITF inhibition, confirmation; shares compounds with MITF inh; AlphaScreen MITF homodimerization, biotin/His-MITF beads; inhibition, % at 2.6 µM; 16% of 4,700 active; AID 1259372;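 active means inhibition above a cutoff derived from the DMSO control wells, cut at about 28% in these data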;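 further: 0% = MITF dimer wells with DMSO only; inhibitors lower the bead chemiluminescence by keeping MITF from dimerizing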
AS interf DR: optically interferes with AlphaScreen signal in dose response; shares compounds with MITF inh; AlphaScreen optical interference counterscreen, cell-free; IC50, µM; 6% of 480 active; call rule not given here
AlphaScreen intf2: optically interferes with AlphaScreen signal. 7.6% of 4,700 active. inhibition, % at 2.6 µM. shares compounds with MITF inh. LysRS AlphaScreen counterscreen, signal interference, triplicate;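 active means inhibition above a cutoff derived from the DMSO control wells, cut at about 30% in these data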
* = called active by the depositor.

COc1cc(CN2CCN(Cc3ccccc3)CC2)cc2c1OCO2 was read as FBW7 activator 0, MITF inh 78*, TEAD-YAP inh -1, GPR151 ag 0, MITF confirm 7 and AlphaScreen intf2 -2.
`CCc1ccccc1OCCN1CCN(CC)CC1` gave FBW7 activator 0, MITF inh 77*, TEAD-YAP inh -4, GPR151 ag 1, MITF confirm 12 and AlphaScreen intf2 13.
`NC(=O)Cn1nnc(-c2ccccc2NC(=O)C2CCCCC2)n1` gave FBW7 activator 0, MITF inh 84*, TEAD-YAP inh 2, GPR151 ag -1, MITF confirm 12 and AlphaScreen intf2 11.
Screening CC(C)(CO)NCC(O)COCc1ccc(Cl)cc1 (configuration not stated) returned FBW7 activator 1, MITF inh -5, TEAD-YAP inh 7 and GPR151 ag 0.
O=S(=O)(CCN1CCCCC1)Oc1ccccc1 was read as FBW7 activator 0, MITF inh 58*, TEAD-YAP inh -7, GPR151 ag -1, MITF confirm 7 and AlphaScreen intf2 19.
CCCCNC(=O)c1cc2cc3cc(OC)ccc3nc2o1 was read as FBW7 activator 0, MITF inh -8, TEAD-YAP inh -16 and GPR151 ag 0.
CCCCOc1ccc(C(=O)NC(=S)Nc2ccccn2)cc1 was read as FBW7 activator 1, MITF inh 19, TEAD-YAP inh -50 and GPR151 ag -2.
Screening CCOC(=O)c1c(NC(=O)CSc2nnc(CNC(=O)COc3ccccc3)n2C)sc2c1CCCC2 returned FBW7 activator 0, MITF inh -1, TEAD-YAP inh -6 and GPR151 ag 1.
Screening CCN1CCN(CC(=O)N/N=C/c2ccc(Cl)c(Cl)c2)CC1 returned FBW7 activator 0, MITF inh 68*, TEAD-YAP inh -4, GPR151 ag 3, MITF confirm -6 and AlphaScreen intf2 3.
`CCOc1cc(CN2CCCCC2)ccc1OC` gave FBW7 activator 0, MITF inh 2, TEAD-YAP inh 10 and GPR151 ag 1.
`Cc1cc(C)cc(-n2ncc3c(NCC(C)O)ncnc32)c1` (configuration not stated) gave FBW7 activator 0, MITF inh 8, TEAD-YAP inh -39 and GPR151 ag 1.
For COc1cccc(C2C(C#N)=C(N)OC3=C2C(=O)CC(c2ccccc2)C3)c1OC (configuration not stated) the results were FBW7 activator 1, MITF inh 26, TEAD-YAP inh 6 and GPR151 ag 0.
`COc1cccc2c1N(C(=O)C(Cc1ccccc1)N1C(=O)c3ccccc3C1=O)C(C)(C)c1ssc(=S)c1-2` (configuration not stated) gave FBW7 activator 0, MITF inh -4, TEAD-YAP inh 2 and GPR151 ag 0.
For c1ccc(COc2ccccc2OCCNCCN2CCOCC2)cc1 the results were FBW7 activator 0, MITF inh 66*, TEAD-YAP inh 6, GPR151 ag -1, MITF confirm -6 and AlphaScreen intf2 11.
CN(C)C(CNCC(=O)N1CCc2ccccc21)c1ccco1 (configuration not stated) was read as FBW7 activator 0, MITF inh 62*, TEAD-YAP inh -10, GPR151 ag -1, MITF confirm 2 and AlphaScreen intf2 10.
C/C(=N/NC(=O)c1n[nH]c2c1CCCC2)c1cccc(O)c1 was read as FBW7 activator 0, MITF inh -3, TEAD-YAP inh 23 and GPR151 ag 0.
Nc1ccc(-c2nc3ccc(N)cc3s2)cc1 was read as FBW7 activator 0, MITF inh 1, TEAD-YAP inh 18 and GPR151 ag -9.
`CC1CCC2(CC1)NC(=O)N(/N=C/c1ccc([N+](=O)[O-])o1)C2=O` (configuration not stated) gave FBW7 activator 0, MITF inh 10, TEAD-YAP inh 6 and GPR151 ag 1.
Screening CCOc1ccc(CN(CCc2ccc3c(c2)OCO3)Cc2cccc3ccccc23)cc1 returned FBW7 activator 0, MITF inh 53*, TEAD-YAP inh -2, GPR151 ag -1, MITF confirm -5 and AlphaScreen intf2 -9.
For COCc1nnc(SCC(=O)Nc2ccc(C(C)C)cc2)n1-c1ccccc1 the results were FBW7 activator 0, MITF inh 11, TEAD-YAP inh 9 and GPR151 ag 0.
For COc1cccc(/C(C)=N/N2CCN(Cc3cccc4ccccc34)CC2)c1 the results were FBW7 activator 0, MITF inh 2, TEAD-YAP inh 8 and GPR151 ag -1.
For COC(=O)C1=CN(Cc2ccc(F)cc2)C=C(C(=O)OC)C1c1ccc(OC)c(OC)c1OC the results were FBW7 activator 0, MITF inh -9, TEAD-YAP inh -4 and GPR151 ag 2.
Screening CCN1CCN(CCOc2ccc([N+](=O)[O-])c(C)c2)CC1 returned FBW7 activator 0, MITF inh 65*, TEAD-YAP inh -14, GPR151 ag -1, MITF confirm 7 and AlphaScreen intf2 7.
`NNC(=O)C(=O)NNc1ccccn1` gave FBW7 activator 0, MITF inh 70*, TEAD-YAP inh -3, GPR151 ag 2, MITF confirm 74* and AlphaScreen intf2 101*.
Cc1ccc(N2C(=O)C3C(C2=O)C2(CO)C=CC3(C)O2)cc1[N+](=O)[O-] (configuration not stated) was read as FBW7 activator 0, MITF inh 53*, TEAD-YAP inh 7, GPR151 ag 1, MITF confirm 43*, AS interf DR >6.5 and AlphaScreen intf2 5.
`O=C(CSc1nnc2c(n1)[nH]c1ccccc12)Nc1ccc(Br)cc1` gave FBW7 activator 0, MITF inh -3, TEAD-YAP inh 2 and GPR151 ag -1.
For CC1CCN(C2CCN(Cc3cccc(Cl)c3)CC2)CC1 the results were FBW7 activator 0, MITF inh 57*, TEAD-YAP inh 2, GPR151 ag 1, MITF confirm -12 and AlphaScreen intf2 -6.
Screening Cc1cc(C)c(C(=O)N2CCC(=O)N(Cc3cn4cccc(C)c4n3)CC2)[nH]1 returned FBW7 activator 0, MITF inh -1, TEAD-YAP inh -7 and GPR151 ag 3.
For COc1ccc(COCC(O)CNCCCN2CCOCC2)cc1OC (configuration not stated) the results were FBW7 activator 0, MITF inh 54*, TEAD-YAP inh 9, GPR151 ag -1, MITF confirm -7 and AlphaScreen intf2 -2.
For OC(CNCCN1CCOCC1)COC1CCCc2ccccc21 (configuration not stated) the results were FBW7 activator 0, MITF inh 73*, TEAD-YAP inh 7, GPR151 ag 0, MITF confirm 13 and AlphaScreen intf2 15.
`Cc1ccc(OCCN2CCCC(C)C2)c([N+](=O)[O-])c1` (configuration not stated) gave FBW7 activator 0, MITF inh 58*, TEAD-YAP inh 8, GPR151 ag -1, MITF confirm 13 and AlphaScreen intf2 12.
